Common to all, as to parameters: scale not given: direction of the effect not stated beside the values
Test [1] concerns the target Protein translocase subunit SecA (Escherichia coli (strain K12)) (UniProt P10408). Kind of test: Assay to Identify E. coli SecA ATPase Inhibitors. In kind it is functional. The settings on record: 30 µM.
For test [2], the target named is T1, Ubiquitin-activating enzyme e1, putative (Leishmania donovani (strain BPK282A1)) (UniProt E9BSI1).
T1 sequence (whole entry): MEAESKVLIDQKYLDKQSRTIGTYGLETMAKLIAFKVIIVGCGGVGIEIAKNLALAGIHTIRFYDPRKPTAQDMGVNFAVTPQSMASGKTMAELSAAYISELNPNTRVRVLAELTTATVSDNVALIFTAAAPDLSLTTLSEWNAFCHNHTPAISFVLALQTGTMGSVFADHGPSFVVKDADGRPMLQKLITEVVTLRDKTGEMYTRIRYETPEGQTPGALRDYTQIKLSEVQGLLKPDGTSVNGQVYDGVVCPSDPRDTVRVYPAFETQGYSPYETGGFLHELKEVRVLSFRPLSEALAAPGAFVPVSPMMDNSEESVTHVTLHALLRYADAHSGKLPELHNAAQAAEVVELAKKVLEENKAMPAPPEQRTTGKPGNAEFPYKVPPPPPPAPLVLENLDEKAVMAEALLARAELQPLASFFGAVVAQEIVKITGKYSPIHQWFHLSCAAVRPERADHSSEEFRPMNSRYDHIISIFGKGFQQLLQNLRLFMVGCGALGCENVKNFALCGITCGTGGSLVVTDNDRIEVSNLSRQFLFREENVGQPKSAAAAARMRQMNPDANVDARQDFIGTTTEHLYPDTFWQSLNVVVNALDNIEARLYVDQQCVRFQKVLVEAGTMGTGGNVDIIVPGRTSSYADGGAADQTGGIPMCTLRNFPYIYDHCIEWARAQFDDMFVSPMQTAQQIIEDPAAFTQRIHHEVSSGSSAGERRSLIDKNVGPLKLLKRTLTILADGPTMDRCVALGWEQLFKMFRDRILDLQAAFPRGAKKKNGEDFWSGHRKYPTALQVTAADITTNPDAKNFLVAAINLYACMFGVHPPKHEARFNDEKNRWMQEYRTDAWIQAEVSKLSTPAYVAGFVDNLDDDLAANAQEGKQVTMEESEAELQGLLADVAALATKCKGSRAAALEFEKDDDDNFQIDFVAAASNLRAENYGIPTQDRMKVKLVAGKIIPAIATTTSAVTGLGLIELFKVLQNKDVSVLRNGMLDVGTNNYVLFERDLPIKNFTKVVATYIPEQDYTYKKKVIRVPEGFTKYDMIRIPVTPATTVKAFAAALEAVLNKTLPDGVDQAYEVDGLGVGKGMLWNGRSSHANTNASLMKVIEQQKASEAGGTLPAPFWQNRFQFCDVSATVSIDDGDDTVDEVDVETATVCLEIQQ
Put plainly: Leishmania donovani Ubiquitin Activating Enzyme (LdE1). In kind it is functional. Particulars: 30 µM.

Test [3] concerns the target T2, Aspartate--tRNA(Asp/Asn) ligase (Mycobacterium tuberculosis (strain ATCC 25618 / H37Rv)) (UniProt P9WFW3). Note: in the data most compounds retested in dose-response had high values.
T2 sequence (whole entry): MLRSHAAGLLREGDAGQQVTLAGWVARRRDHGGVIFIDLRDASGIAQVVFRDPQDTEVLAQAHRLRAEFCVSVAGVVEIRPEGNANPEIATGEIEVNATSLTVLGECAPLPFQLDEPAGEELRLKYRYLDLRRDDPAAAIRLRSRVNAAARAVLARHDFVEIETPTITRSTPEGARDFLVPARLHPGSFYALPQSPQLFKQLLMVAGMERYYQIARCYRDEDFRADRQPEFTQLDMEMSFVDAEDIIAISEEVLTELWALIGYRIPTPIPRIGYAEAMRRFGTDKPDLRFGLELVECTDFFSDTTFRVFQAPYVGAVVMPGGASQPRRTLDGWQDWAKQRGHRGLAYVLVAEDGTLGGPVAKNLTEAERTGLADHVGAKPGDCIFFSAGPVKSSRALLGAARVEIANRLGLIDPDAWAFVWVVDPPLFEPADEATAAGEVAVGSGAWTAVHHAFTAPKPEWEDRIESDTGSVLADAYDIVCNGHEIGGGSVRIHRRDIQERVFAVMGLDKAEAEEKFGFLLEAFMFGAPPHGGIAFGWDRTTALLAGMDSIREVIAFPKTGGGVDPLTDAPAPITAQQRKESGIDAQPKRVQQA
Kind of test: Assay for Asp RNA synthetase-1 from Mycobacterium tuberculosis. In kind it is functional. The settings on record: 30 µM.

The target in test [4] is Sialic acid-binding Ig-like lectin 9 (Homo sapiens) (UniProt Q9Y336). Put plainly: Hs-Siglec9 ALPHAscreen SOP 20170721. Particulars: 10 µM. For orientation: Bead proximity is the source of the signal in Alpha formats.
Chain of Sialic acid-binding Ig-like lectin 9 (Homo sapiens) (Q9Y336 whole entry): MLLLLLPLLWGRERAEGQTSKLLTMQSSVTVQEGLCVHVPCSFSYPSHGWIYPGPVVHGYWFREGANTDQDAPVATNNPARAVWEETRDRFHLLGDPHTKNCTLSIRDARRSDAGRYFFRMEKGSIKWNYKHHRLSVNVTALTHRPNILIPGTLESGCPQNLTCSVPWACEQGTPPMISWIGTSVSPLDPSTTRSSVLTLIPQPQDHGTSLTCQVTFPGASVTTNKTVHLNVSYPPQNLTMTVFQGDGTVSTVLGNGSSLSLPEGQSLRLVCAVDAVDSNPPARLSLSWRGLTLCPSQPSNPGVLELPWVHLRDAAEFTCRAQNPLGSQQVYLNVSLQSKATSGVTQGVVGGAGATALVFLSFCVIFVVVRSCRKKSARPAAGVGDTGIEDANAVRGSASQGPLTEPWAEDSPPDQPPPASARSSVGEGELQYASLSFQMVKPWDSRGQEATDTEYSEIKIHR
In test [5] the test system is Trypanosoma cruzi. Put plainly: Trypanosoma cruzi phosphomannomutase and mannose-1-phosphate guanylyltransferase assay. Particulars: 10 µM. In kind it is functional.
The target of test [6] is T3, Arginase-2, mitochondrial (Homo sapiens) (UniProt P78540).
T3 sequence (whole entry): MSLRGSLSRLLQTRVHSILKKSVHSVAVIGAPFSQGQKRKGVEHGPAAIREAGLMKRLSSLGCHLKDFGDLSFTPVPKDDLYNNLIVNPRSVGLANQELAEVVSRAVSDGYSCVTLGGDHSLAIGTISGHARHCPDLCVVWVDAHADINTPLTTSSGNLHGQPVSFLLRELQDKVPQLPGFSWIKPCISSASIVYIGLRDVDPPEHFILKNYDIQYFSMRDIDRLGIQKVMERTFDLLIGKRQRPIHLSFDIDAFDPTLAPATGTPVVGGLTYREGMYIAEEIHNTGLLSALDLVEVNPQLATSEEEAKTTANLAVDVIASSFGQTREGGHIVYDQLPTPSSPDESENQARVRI
Put plainly: in vitro enzyme assay to detect the production of urea directly proportional to the activity of Arginase II. Note: in the data most compounds retested in dose-response had high values. In kind it is functional. Particulars: 33.3 µM.

The target in test [7] is T4, Proteasome subunit beta (Trypanosoma cruzi) (UniProt O96673).
T4 sequence (whole entry): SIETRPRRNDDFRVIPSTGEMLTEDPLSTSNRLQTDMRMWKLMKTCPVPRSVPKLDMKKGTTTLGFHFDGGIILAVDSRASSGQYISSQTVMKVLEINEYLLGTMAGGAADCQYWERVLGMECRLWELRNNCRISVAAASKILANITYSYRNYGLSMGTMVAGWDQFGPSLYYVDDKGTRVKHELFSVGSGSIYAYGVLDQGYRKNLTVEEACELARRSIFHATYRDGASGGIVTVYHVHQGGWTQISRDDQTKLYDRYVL
Kind of test: Trypanosoma cruzi proteasome chymotrypsin-like activity (TcProtChymo) assay. Note: in the data most compounds retested in dose-response had high values. In kind it is functional. The settings on record: 9.37 µM.

For test [8], the species on record is Homo sapiens. Put plainly: To identify inhibition of the IFN signalling (Jak-Stat) pathway via expression of an eGFP reporter gene under the control of an IFN-stimulated response element (ISRE) containing MxA promoter. In kind it is functional. Particulars: 30 µM. On the technique in general: A reporter such as luciferase makes a cellular process visible.
Test [9] deals with Shiga toxin 2 (Escherichia coli O157:H7) (UniProt P09385+P09386). Kind of test: E. coli 0.157:H7 Shiga Toxin SOP - stx2 screening assay. In kind it is functional. Particulars: 30 µM.
The target of test [10] is T5, Tyrosyl-tRNA synthetase, putative (Trypanosoma cruzi (strain CL Brener)) (UniProt Q4DSP6).
T5 sequence (whole entry): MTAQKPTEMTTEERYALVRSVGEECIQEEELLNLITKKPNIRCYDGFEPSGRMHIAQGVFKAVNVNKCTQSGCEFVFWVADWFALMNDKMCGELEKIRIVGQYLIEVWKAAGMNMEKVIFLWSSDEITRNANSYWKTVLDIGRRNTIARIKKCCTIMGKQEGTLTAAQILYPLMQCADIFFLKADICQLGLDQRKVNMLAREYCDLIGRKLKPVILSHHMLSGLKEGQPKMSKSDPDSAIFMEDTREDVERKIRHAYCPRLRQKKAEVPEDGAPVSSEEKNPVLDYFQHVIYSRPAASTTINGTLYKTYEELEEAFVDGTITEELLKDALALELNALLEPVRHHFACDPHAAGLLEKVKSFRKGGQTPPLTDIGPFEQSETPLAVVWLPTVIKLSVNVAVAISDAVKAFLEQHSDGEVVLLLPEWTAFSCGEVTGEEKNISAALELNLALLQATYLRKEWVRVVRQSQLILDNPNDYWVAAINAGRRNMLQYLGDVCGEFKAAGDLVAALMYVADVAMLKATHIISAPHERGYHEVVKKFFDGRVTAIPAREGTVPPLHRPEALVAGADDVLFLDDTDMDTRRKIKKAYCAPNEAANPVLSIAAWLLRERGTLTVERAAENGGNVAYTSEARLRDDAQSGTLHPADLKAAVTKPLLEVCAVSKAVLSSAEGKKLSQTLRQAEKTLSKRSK
Kind of test: Trypanosoma cruzi tyrosyl tRNA synthetase (TcYRS) _High Tyrosine SOP. Note: in the data most compounds retested in dose-response had high values. The settings on record: 30 µM. In kind it is functional.

In test [11] the target is T5, Tyrosyl-tRNA synthetase, putative (Trypanosoma cruzi (strain CL Brener)). Kind of test: Trypanosoma cruzi tyrosyl tRNA synthetase (TcYRS) SOP. In kind it is functional. Particulars: 30 µM.
For test [12], the target named is Chromo domain-containing protein 1 (Saccharomyces cerevisiae (strain ATCC 204508 / S288c) (Baker's yeast)) (UniProt P32657). Put plainly: ScCHD-1 Enzyme Inhibition Assay. Note: in the data most compounds retested in dose-response had high values. In kind it is functional. Particulars: 30 µM.
Chain of Chromo domain-containing protein 1 (Saccharomyces cerevisiae (strain ATCC 204508 / S288c) (Baker's yeast)) (P32657 whole entry, the tested form may be a part): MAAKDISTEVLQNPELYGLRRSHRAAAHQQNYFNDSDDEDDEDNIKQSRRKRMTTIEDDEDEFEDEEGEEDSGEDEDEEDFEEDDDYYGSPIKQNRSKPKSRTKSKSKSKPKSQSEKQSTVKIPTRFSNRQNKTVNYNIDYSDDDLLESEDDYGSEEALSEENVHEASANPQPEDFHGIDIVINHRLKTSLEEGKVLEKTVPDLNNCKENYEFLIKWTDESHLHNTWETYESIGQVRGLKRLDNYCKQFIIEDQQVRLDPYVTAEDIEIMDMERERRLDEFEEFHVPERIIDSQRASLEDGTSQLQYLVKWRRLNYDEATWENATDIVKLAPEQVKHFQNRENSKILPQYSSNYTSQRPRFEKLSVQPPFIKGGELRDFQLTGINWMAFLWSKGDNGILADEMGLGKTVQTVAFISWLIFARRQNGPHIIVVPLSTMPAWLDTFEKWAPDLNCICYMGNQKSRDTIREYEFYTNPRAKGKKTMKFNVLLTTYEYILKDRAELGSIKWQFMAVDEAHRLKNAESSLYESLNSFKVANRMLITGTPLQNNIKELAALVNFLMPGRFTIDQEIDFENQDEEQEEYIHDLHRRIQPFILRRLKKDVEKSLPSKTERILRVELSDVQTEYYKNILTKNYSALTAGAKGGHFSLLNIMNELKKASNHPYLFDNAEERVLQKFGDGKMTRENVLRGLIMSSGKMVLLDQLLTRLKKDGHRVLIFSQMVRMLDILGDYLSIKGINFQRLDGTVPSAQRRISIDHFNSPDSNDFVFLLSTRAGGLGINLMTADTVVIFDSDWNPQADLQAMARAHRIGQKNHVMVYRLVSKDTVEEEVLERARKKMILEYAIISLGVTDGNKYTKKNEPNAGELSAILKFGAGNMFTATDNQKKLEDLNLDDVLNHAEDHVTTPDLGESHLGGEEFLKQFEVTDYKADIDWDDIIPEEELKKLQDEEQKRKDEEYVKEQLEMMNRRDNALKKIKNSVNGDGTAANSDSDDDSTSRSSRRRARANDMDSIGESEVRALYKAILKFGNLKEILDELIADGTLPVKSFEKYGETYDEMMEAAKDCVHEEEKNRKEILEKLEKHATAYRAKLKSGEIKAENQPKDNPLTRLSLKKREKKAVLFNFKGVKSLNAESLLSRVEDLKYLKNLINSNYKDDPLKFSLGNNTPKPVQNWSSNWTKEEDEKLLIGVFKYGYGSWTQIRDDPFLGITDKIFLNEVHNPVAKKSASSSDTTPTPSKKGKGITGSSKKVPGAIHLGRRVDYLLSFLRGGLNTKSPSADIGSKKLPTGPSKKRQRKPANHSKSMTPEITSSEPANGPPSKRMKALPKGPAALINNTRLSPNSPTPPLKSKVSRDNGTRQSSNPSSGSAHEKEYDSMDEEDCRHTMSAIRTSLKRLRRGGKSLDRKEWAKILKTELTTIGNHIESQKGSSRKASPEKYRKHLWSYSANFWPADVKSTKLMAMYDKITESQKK

For some of these results: Entries with a potency or affinity are not part of this list.

Chain of Protein translocase subunit SecA (Escherichia coli (strain K12)) (P10408 whole entry): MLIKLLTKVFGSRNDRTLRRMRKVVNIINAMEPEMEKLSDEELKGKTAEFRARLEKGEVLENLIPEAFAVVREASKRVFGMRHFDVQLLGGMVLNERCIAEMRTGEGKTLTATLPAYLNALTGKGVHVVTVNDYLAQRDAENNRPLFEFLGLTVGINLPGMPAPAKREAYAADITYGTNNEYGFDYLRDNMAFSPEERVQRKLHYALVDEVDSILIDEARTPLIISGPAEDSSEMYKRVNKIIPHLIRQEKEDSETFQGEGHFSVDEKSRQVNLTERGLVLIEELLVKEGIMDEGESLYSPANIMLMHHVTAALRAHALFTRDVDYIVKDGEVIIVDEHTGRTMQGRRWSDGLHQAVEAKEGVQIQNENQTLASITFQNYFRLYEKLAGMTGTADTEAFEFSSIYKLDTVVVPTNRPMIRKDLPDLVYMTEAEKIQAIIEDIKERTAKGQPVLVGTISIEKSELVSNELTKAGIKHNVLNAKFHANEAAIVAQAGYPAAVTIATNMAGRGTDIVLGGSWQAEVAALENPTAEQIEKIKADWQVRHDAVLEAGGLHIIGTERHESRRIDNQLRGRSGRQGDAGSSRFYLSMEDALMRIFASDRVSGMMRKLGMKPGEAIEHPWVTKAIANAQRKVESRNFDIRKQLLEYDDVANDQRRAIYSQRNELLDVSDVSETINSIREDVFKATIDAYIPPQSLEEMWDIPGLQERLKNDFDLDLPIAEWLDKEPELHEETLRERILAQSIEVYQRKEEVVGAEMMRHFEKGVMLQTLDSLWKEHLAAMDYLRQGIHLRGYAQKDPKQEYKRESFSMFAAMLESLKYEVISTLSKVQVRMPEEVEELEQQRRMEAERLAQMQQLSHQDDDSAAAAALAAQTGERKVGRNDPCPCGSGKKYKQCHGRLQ

For the compound `CN1CCN(Cc2ccoc2)Cc2cccnc21`, the Percent Effect in test [1] is -4.57%; in [2] it was -14.3%; in test [3], 3.07%; in [4] it was -3.94%; in [5] it was -5.16%; in [6], 4.45%. The Percent Effect in test [7] is -0.265%; in test [8] it was 0.714%; in test [9], -8.68%; in [10] it was 5.79%; in test [11], -15.4%; in [12], 3.94%.

With `C[C@H]1C(=O)NC[C@H]2CN(Cc3ccccc3)C[C@H]21`, the Percent Effect in test [1] is -1.35%; in test [2] it was -1.3%; in test [3], 0.819%; in test [4] it was -0.437%; in [5], 1.5%; in test [6], -0.457%. The Percent Effect was -1.12% in test [7]; 13.9% in [8]; 5.59% in test [9]; 4.83% in test [10]; 0% in [11]; 0.883% in [12].

For the compound `Cc1cc(C)n(CC2CCCCN2CC(=O)Nc2nncs2)n1` (stereo unspecified), in test [3], the Percent Effect was -0.218%.

For the compound `NC[C@H]1[C@H]2CN(Cc3ccccc3)C[C@@H]12`, the Percent Effect in [1] is -1.98%; in [2], 19.5%; in [3] it was -0.091%; in test [4] it was 2.06%; in [5] it was -0.938%; in test [6] it was 1.83%. Also, the Percent Effect is 7.81% in test [7]; 31% in test [8]; -5.17% in [9]; 4.83% in test [10]; 15% in [11]; -6.97% in test [12].

Turning to `CCc1nc(CN2CCN(C(=O)Cc3c(C)noc3C)CC2)cs1`, the Percent Effect in test [1] was -0.475%; in test [2] it was 12.8%; in [3] it was -3.43%; in [4] it was -11.1%; in [5] it was 2.72%; in [6] it was 2.87%. Moreover, the Percent Effect in [7] was 6.06%; in [8], 10.4%; in test [9] it was -8.34%; in test [10], 6.22%; in test [11] it was 13.2%; in test [12], -5.04%.

Consider `CC(C)c1nccc([C@H]2C[C@@H]3CCN(Cc4ccoc4)C[C@H]3O2)n1`, for which the Percent Effect is -3.97% in test [1]; -6.49% in test [2]; -4.77% in test [3]; -2.81% in test [4]; 6.13% in test [5]; -6.48% in test [6]. Also, the Percent Effect in [7] was 16.7%; in [8], -14.2%; in test [9], 3.27%; in test [10] it was 5.79%; in test [11] it was 0%; in [12], -1.73%.

(Values after ChEMBL document CHEMBL3988442, “University of Dundee, Small-Polar-MMV Screening Library” (2021).)
